B1: d4r5_design_ppi_438_dldesign_0_cycle0_af2pred (protein)
chain: SKEEMERRAEQVEKAVEGAEEEAKEGTPEEALALLRSVLRRAKEVAEESKKYPEVKKRAEKALERAEKIKKELLEK
B2: d4r5_design_ppi_490_dldesign_0_cycle0_af2pred (protein)
chain: SKEEEAKKTGKEQVKKVKETAETGTAAETAETAQEARAELNEKAAEAGTEEARKIAEEAKKEIREIVKKKKEEEA
B3: d4r5_design_ppi_466_dldesign_0_cycle0_af2pred (protein)
chain: SEAEEILRETVERATAAAAAEDPALAPRVRAAAERAAEIAKSQKSIEAAAGVLEIFADRAAAASPAAAAVAREGARRLEELAK
B4: d4r5_design_ppi_400_dldesign_0_cycle1_af2pred (protein)
chain: AAAEAAAKEAAKAKADELLKKAKESYEEAKKNKDNKELVFKYLADIEVKAAQADFLGAKDPYAKEKAKEIEKLAKEAEKILK
B5: d4r5_design_ppi_400_dldesign_0_cycle0_af2pred (protein)
chain: AAAAAAAKAAAKAAAEKDLKRAEEAYKNAKKNKDNKEIVFKNYAEIETKAARADALAAADPYAAEAAKKIKELAEEAEKILK
B6: d4r5_design_ppi_438_dldesign_0_cycle1_af2pred (protein)
chain: DLEELKRRAEQVELLVEMAEEEAKTGSKEEALALLNSAIRDAKEVAEEGAAYPEVSERAKAALERAEKIRKELLAS
B7: d4r5_design_ppi_375_dldesign_0_cycle0_af2pred (protein)
chain: KEKEMANKLQEKIEELYSAATPEQQSKVSEKIKEARKAAKEAVKKYKEDEEKGKELFKKAEEILEEGLKEAK
B8: d4r5_design_ppi_375_dldesign_0_cycle1_af2pred (protein)
chain: AAKEMANELQELIEKLREASSVKDQNEVSKVIKEARKKAKEAIKAYEKDPELGKKLFEEAKEILEKALKKAE
B9: d4r5_design_ppi_428_dldesign_0_cycle1_af2pred (protein)
chain: AAAAAETAAARERAARDLARAEAAAKAGKADPSKAPLAIAILEGVAERFEFYAKAAGPAAAAVAREAAERAKALAKEL
B10: d4r5_design_ppi_378_dldesign_0_cycle0_af2pred (protein)
chain: AAAAAAAARAAMAAQAAANAAKAKEVFDKLAETYPEAKDEAKAKAAEVAAAFAATAAAGGDQAQLTANNNAAQDARSEVIAIANKK
B11: d4r5_design_ppi_429_dldesign_0_cycle0_af2pred (protein)
chain: VEEAKKLGEEYIKKVKEAKDAKEALEIGEKAAKELVEKAKASEDGETAQAYLEAASEVKATALRQARKLEE
B12: d4r5_design_ppi_473_dldesign_0_cycle1_af2pred (protein)
chain: GEAKRKKAEALLERYKARAEELIEKAKASDYVTAESYAISVETRFTDFAAAAEKDPATKEVAKRAKKVGKEYVEKLKKIAEEKKAAE
B13: d4r5_design_ppi_448_dldesign_0_cycle0_af2pred (protein)
chain: MKEKLKKEAKEAEKKMEELIKKIEEANPEAGKVAREAREKGKASPKGREYTNKGISEAGKLAGPEVAPIAQEARQEAAAADAYKKII
B14: d4r5_design_ppi_459_dldesign_0_cycle1_af2pred (protein)
chain: DLEALKEKYLKETKAAAEKAAKIDKKVGDELKDLAELIKEGYGVKGNYNKAKALAAKAEADAKKEAALKA
B15: d4r5_design_ppi_384_dldesign_0_cycle0_af2pred (protein)
chain: AVTWDEILDIQARANYYLSEAKKLTEEAYKEAKKLYEEARKHYGEAAKYLADAPKVGEEAKKKAAEHAKEAEKLVKELEELVKKAKE
B16: d4r5_design_ppi_384_dldesign_0_cycle1_af2pred (protein)
chain: GITWDELMDIQADAFYYLSEAKKITPEAEAKAKELYQKSLEYYKKAAEYLAKAEEVGPEAKEEAKEYADKAAEEVEKLKKLVEEAKN
B17: d4r5_design_ppi_347_dldesign_0_cycle1_af2pred (protein)
chain: GREEEAKRVAEVILERLKDPKAQEAAKKTGEAGKAFLEAYELYKKDREAGIEYLAKEILKNPSWAQDFRENYAEEEAK
B18: d4r5_design_ppi_435_dldesign_0_cycle1_af2pred (protein)
chain: SKSKKEAEKMREATRAFKEAGKAAAAAIASGETGEEAIAAARAKAEEVIKEAKEVGEGAGEFAEMLKENLDKALAAAS
B19: d4r5_design_ppi_466_dldesign_0_cycle1_af2pred (protein)
chain: EEKKKILEEAAKEAAAAAKADNPELAPRVERLAKRAVEIGTKQKSVEAAAGVMENAADQAAAAAPAAAAVLKKGAEELEKLAK

target: VTCN1, Q7Z7D3
Sequence (Q7Z7D3 whole entry): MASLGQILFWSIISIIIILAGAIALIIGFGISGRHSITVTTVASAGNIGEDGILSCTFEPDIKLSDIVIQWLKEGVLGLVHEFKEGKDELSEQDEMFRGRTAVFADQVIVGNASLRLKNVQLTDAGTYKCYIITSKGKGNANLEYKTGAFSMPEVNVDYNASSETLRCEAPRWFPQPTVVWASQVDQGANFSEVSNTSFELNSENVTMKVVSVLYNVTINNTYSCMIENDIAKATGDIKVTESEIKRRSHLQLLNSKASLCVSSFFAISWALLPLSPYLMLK

Binding in a display sort, inactive:
B1 not found
B2 not found
B3 not found
B4 not found
B5 not found
B6 not found
B7 not found
B8 not found
B9 not found
B10 not found
B11 not found
B12 not found
B13 not found
B14 not found
B15 not found
B16 not found
B17 not found
B18 not found
B19 not found

Source: PMC13494018
